# Laboratory results as given in publication PMC9574860, “Chemical Toolkit for PARK7: Potent, Selective, and High-Throughput” (Journal of Medicinal Chemistry, 2022).
# Hit rate of the full screen: of about 7,900 compounds, about 400 (5.1%) showed an effect of 50% or more. For the sample, strong results were picked, then their nearest neighbours and some compounds at random.
# Target: Parkinson's disease protein 7 (PARK7/DJ1) (human, UniProt Q99497)
# Test: primary screen, percent inhibition; read as competition with a fluorescent probe by fluorescence polarization; higher = more effect of the substance
# Conditions: 100 µM
# Outline: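 Fluorescence-polarization probe displacement (JYQ-107, 20 nM final, 2 h) after 2 h preincubation of PARK7 (0.2 μM final) with each fragment at 100 μM final. Read-out ex/em 480/520 nm; remaining activity derived from FP signal loss relative to reference controls.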
# Sequence of Parkinson's disease protein 7 (PARK7/DJ1) (Q99497 whole entry, looked up): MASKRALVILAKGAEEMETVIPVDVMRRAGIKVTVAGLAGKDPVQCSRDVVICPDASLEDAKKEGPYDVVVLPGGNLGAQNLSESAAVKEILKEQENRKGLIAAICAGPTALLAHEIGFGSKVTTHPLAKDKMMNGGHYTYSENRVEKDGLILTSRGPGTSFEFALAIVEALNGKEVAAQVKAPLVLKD
row,SMILES,Inhibition %
1,O=C1CC(Cc2ccccc2)N1 (stereo not drawn),3.33%
2,CSc1ccc(NC(=O)CCl)cc1,86%
3,O=C(NCC(F)(F)F)n1ccnc1,6.27%
4,N#Cc1ccnc2ccnn12,4.63%
5,O=C(NC1CCN(C2CCOC2=O)CC1)c1cccs1 (stereo not drawn),7.52%
6,CC1CN(CC2OCCO2)CCC1c1ccccc1 (stereo not drawn),8.86%
7,COc1ccc(NS(=O)(=O)C=Cc2ccccc2)cn1,59.9%
8,Cc1sc(NC(=O)CCl)c(C#N)c1C,9.37%
9,Cn1cc(C(=O)CCl)cc1C(N)=O,0.329%
10,CCN(Cc1ccc(Cl)s1)C(=O)CCl,9.61%
11,Cn1ncc(C(=O)Nc2cccc(S(=O)(=O)F)c2)c1C#N,4.68%
12,C=CC(=O)Nc1cnn(C(C)C)c1C1CC1,10.5%
13,CC1(C)OB(c2cccc(S(N)(=O)=O)c2)OC1(C)C,2.2%
14,O=c1c2ccsc2ncn1CCS(=O)(=O)F,19.7%
15,Cl.O=C(CCl)N1CCN(c2cnccn2)CC1,55.6%
16,CN(Cc1ccsc1)C(=O)CCl,37.6%
17,C=CC(=O)Nc1cc(C(F)(F)F)n[nH]1,9.56%
18,NC(=O)c1cc(-c2ccccc2)sc1NC(=O)CCl,79.3%
19,CS(=O)(=O)OCC1CCCNC1=O (stereo not drawn),7.7%
20,C=CC(=O)Nc1ccc(=O)n(C)c1,54.1%
21,O=C(O)CNC(=O)C12CC3CC(CC(Cl)(C3)C1)C2,7.56%

row,SMILES,Inhibition %
1,C=CC(=O)NCc1cc2n(n1)CCCC2,10.1%
2,COc1cccc(CS)c1,15.4%
3,O=S(=O)(F)CCSc1nnc2sc3ccccc3n12,7.67%
4,C=CC(=O)Nc1ccc(S(=O)(=O)N2CCCC2)cc1,8.4%
5,C=CC(=O)N[C@H]1C[C@H](c2ccccc2F)C1,10.2%
6,CCN(C(=O)CCl)C1CC1,5.24%
7,Cc1cc(C=C(C#N)C(=O)O)c(C)n1CC(C)C,8.48%
8,O=C(Cc1ccc(S(=O)(=O)F)cc1)Nc1ccccc1Cl,12.8%
9,Cc1ccc(NC(=O)CCl)cc1C,34.8%
10,COc1ccc(C=C(C#N)C(N)=O)c(Cl)c1OC,3.63%
11,CNC(=O)n1ccnc1,75.1%
12,Cc1cc(CNC(=O)CCl)ccc1F,18%
13,CC1(C)OB(c2ccco2)OC1(C)C,7.09%
14,O=C(O)CC1(CS)CC1,80.8%
15,CNC(=O)Oc1cccc(O)c1,37.6%
16,Cc1nn(C)c(Cl)c1Cn1c(-c2ccccc2)noc1=O,3.8%
17,N#CC1CC2(CC(=O)N2)C1 (stereo not drawn),5.93%
18,N#Cc1nc(C2CC2)n[nH]1,2.55%
19,CN(C(=O)CCl)c1ccc([N+](=O)[O-])cc1,93.5%
20,Cc1cnc(=S)[nH]c1,8.44%
21,CN(C)c1ccc(Cl)cc1NC(=O)CCl,1.39%

row,SMILES,Inhibition %
1,CN1CCCN(C(=O)c2ccc(S(=O)(=O)F)cc2)c2ccccc21,17.9%
2,CSc1ccccc1NC(=O)CN(C)C(=O)CCl,34.6%
3,OB(O)C1=CCN(Cc2cc3n(n2)CCC3)CC1,33.1%
4,N#CN(CCn1cncn1)c1ccccc1,6.47%
5,O=C(CS)Nc1ccccc1,50.4%
6,Cc1cc(C(=O)CCl)c(C)n1-c1ccc2c(c1)OCCO2,63.9%
7,COc1cc(S(=O)(=O)n2cccn2)c(C)cc1C,5.05%
8,O=C(CCl)c1cc2c3c(c1)CC(=O)N3CCC2,21.1%
9,Cc1ccc(C=CS(=O)(=O)NCC(=O)O)cc1,81.7%
10,CC1(C)OB(Cc2cc(F)cc(F)c2)OC1(C)C,6.97%
11,N#Cc1ccc2cc[nH]c2n1,68.4%
12,CC(C)(C)Nc1cc(F)c(S(=O)(=O)F)cc1N,7.67%
13,Cc1cccc(-n2nnnc2SC2CC(C)OC2=O)c1 (stereo not drawn),3.51%
14,O=C(CCl)NC(=O)Nc1ccc2c(c1)OCCCO2,7.15%
15,C=CC(=O)Nc1ccc(C)cn1,0.151%
16,C=CCNS(=O)(=O)C=Cc1ccccc1,7.29%
17,CCCN1CCN(c2oc(-c3ccco3)nc2C#N)CC1,9.64%
18,O=C(CCl)Nc1cccc(Cl)c1,34.6%
19,O=C(CCl)N1N=C(c2ccco2)CC1c1cccs1 (stereo not drawn),12.6%
20,CC(C)(C)C(=O)NNS(=O)(=O)c1ccc(S(=O)(=O)F)cc1,6.55%
21,O=C(CCl)Nc1ccc2c(c1)OC1(CCCCC1)O2,93.3%

row,SMILES,Inhibition %
1,CCc1ccccc1NC(=O)CCl,13.2%
2,COc1ccc(N(CC(F)(F)F)C(=O)CCl)cc1,36.5%
3,O=C(NCCc1ccc(F)cc1)n1ccnc1,12.7%
4,CC(C)(C)c1ccc(NC(=O)CCl)cc1,100%
5,CC1(C)OB(c2cccc(OCCN3CCCCC3)c2)OC1(C)C,-0.0143%
6,O=C(c1ccc(S)nc1)N1CCCC1,40.7%
7,CN(CC(=O)Nc1ccccc1Cl)C(=O)CCl,42.3%
8,N#CSCc1nc2ccccc2[nH]1,24.5%
9,O=C(O)c1cccnc1S,5.3%
10,CCc1nn(C)cc1NS(=O)(=O)c1cccc(S(=O)(=O)F)c1,95.4%
11,C=CC(=O)N1CCN(C(=O)CN2C(=O)CCC2=O)CC1,6.08%
12,C=CC(=O)N1CCCN(c2ccccn2)CC1,12.3%
13,C=CC(=O)N(C1CC1)C1CCS(=O)(=O)C1 (stereo not drawn),10.3%
14,CN(C)c1nccc(CNCc2ccc(B(O)O)cc2)n1,-0.514%
15,C=CC(=O)N1CCc2c(F)cccc2C1,6.26%
16,COc1cccc(NC(=O)CCCl)c1,11.2%
17,COc1cccc(CN(C)C(=O)CCl)c1,76.7%
18,C=CC(=O)NCC1CCSC1 (stereo not drawn),5.45%
19,Cn1nncc1B1OC(C)(C)C(C)(C)O1,6.79%
20,OB(O)c1ccccc1OCC1CCOC1 (stereo not drawn),5.05%
21,CCc1cccc(NC(=O)CCl)c1,14.1%
